Results published in PubChem BioAssay (Tox21).
Results filed as inconclusive are left out. Activity calls are given as the source filed them. Unless noted, calls come from the whole dose curve.

Columns and labels:
[1] = Nuclear factor erythroid 2-related factor 2/antioxidant responsive element (Nrf2/ARE) small molecule agonists: qHTS cell viability counter screen in human keratinocytes (AID 1919968; active = well fitted curve in the direction sought with a large enough effect in the repeat runs; an effect the other way counts as inactive or inconclusive; note: nearly all actives have a fitted effect of over 55% in size; note: potency is the fitted concentration of half-maximal effect)
Outline: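 KeratinoSens cells (HaCaT keratinocytes stably carrying an ARE-luciferase reporter) were seeded at 1,500 cells/well and rested 5 h at 37 C/5% CO2. They were then exposed to compounds in DMSO for 23 h. Viability was read by CellTiter-Fluor fluorescence after 1 h.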

[2] = Nuclear factor erythroid 2-related factor 2/antioxidant responsive element (Nrf2/ARE) small molecule agonists: luciferase reporter gene qHTS assay in human keratinocytes (AID 1919969); note: nearly all actives have a fitted effect of over 35% in size; note: potency is the fitted concentration of half-maximal effect
[3] = target: Gonadotropin-releasing hormone receptor (Homo sapiens) (UniProt P30968); assay: Human gonadotropin-releasing hormone receptor (GnRHR) small molecule agonists, calcium flux assay in GnRHR-HEK293 cells (AID 1920063); note: nearly all actives have a fitted effect of over 35% in size
Sequence of Gonadotropin-releasing hormone receptor (Homo sapiens) (P30968 whole entry, looked up): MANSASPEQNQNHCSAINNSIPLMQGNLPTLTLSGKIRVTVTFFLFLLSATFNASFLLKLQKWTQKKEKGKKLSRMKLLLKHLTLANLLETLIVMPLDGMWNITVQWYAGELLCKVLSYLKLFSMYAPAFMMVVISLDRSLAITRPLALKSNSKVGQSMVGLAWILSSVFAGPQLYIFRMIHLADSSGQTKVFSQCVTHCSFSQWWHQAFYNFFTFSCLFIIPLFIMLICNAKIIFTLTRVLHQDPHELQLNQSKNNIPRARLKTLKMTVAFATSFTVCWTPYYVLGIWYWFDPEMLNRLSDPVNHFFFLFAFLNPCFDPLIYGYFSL
Outline: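 HEK293 cells stably expressing human GnRHR were plated 18 h at 37 °C, loaded with calcium dye 1 h at 37 °C, then given compound in agonist mode; fluorescence (Ex/Em 480/540) read kinetically for 3 min at 1 s intervals.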

[4] = target: KiSS-1 receptor (Homo sapiens) (UniProt Q969F8); assay: Human kisspeptin (KISS1R) small molecule agonists, calcium flux assay in KISS1R-HEK293 cells (AID 1920064; active = well fitted curve in the direction sought with a large enough effect in the repeat runs; an effect the other way counts as inactive or inconclusive)
Sequence of KiSS-1 receptor (Homo sapiens) (Q969F8 whole entry, looked up): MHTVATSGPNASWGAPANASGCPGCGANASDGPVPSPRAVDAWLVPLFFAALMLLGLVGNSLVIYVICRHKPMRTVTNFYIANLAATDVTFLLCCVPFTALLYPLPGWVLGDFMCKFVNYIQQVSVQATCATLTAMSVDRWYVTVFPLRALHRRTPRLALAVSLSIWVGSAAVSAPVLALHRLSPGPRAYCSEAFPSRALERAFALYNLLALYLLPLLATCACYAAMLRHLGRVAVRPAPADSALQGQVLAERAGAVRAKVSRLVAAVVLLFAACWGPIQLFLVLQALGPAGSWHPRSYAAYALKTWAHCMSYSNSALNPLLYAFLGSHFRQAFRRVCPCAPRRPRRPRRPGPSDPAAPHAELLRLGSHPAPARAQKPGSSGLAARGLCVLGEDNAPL
Outline: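 HEK293 cells stably expressing human KISS1R were plated 18 h at 37 °C, loaded with calcium dye for 1 h at 37 °C, then given compound by pin tool. Fluorescence (Ex/Em 480/540) was read kinetically for 3 min.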

[5] = G protein-coupled receptor (GPCR) small molecule agonists, calcium flux assay: HEK293 wild type cell line counter screen (AID 1920065)
Outline: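 Cells were plated and cultured 18 h at 37 C/5% CO2, then loaded with calcium dye for 1 h at 37 C. Compounds in DMSO were pin-transferred in agonist mode, and fluorescence (Ex/Em 480/540) was read kinetically for 3 min at 1 s intervals.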

[6] = p53 small molecule agonists, cell-based qHTS assay with rat liver microsomes: qHTS cell viability counter screen (AID 1963580); note: nearly all actives have a fitted effect of over 45% in size
Outline: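 p53RE-bla HCT-116 cells were exposed 16 h at 37 C to compounds with rat liver microsomes (0.5 mg/mL) and NADPH (0.5 mg/mL). Viability was measured in the same wells as ATP content by CellTiter-Glo luminescence.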

[7] = p53 small molecule agonists, cell-based qHTS assay: qHTS cell viability counter screen (AID 1963581); note: nearly all actives have a fitted effect of over 45% in size; note: potency is the fitted concentration of half-maximal effect
Outline: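 p53RE-bla HCT-116 cells were exposed to compounds for 16 h at 37 C; after the beta-lactamase FRET read in the same wells, CellTiter-Glo was added and luminescence (intracellular ATP) read after 30 min at room temperature.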

[8] = target: 5-hydroxytryptamine receptor 2A (Homo sapiens) (UniProt P28223); assay: 5-hydroxytryptamine receptor 2A (HTR2A) small molecule antagonists, cell-based qHTS assay (AID 1963586); note: nearly all actives have a fitted effect of over 45% in size
Sequence of 5-hydroxytryptamine receptor 2A (Homo sapiens) (P28223 whole entry, looked up): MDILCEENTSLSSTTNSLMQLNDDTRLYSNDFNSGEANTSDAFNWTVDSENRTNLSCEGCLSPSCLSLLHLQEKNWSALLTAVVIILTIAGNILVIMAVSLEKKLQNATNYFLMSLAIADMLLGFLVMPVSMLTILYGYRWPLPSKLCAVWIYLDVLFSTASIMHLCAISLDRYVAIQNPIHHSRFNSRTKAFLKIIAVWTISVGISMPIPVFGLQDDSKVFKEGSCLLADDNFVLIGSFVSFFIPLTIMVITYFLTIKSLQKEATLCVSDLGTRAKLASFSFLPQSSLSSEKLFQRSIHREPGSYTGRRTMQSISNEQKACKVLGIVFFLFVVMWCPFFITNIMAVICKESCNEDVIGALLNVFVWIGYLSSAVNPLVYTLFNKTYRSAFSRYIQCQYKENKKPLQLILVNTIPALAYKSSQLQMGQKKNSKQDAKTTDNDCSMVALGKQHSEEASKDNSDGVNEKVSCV
Outline: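 Antagonist-mode intracellular calcium assay: DOI (4 nM) added after 5 min compound pre-incubation at room temperature to dye-loaded HTR2A-CHO cells. Fluorescence followed for 3 min, sampled every second.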

[9] = target: 5-hydroxytryptamine receptor 2A (Homo sapiens) (UniProt P28223); assay: 5-hydroxytryptamine receptor 2A (HTR2A) small molecule agonists, cell-based qHTS assay (AID 1963587); note: nearly all actives have a fitted effect of over 30% in size
Outline: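 CHO cells stably expressing human HTR2A, plated 18 h, loaded with calcium dye 1 h at 37 C. Agonist mode: compounds added and intracellular calcium fluorescence recorded kinetically for 2 min at 1 sec intervals.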

[10] = target: Muscarinic acetylcholine receptor M1 (Homo sapiens) (UniProt P11229); assay: Cholinergic receptor muscarinic 1 (CHRM1) small molecule antagonists, cell-based qHTS assay (AID 1963588); note: nearly all actives have a fitted effect of over 40% in size
Sequence of Muscarinic acetylcholine receptor M1 (Homo sapiens) (P11229 whole entry, looked up): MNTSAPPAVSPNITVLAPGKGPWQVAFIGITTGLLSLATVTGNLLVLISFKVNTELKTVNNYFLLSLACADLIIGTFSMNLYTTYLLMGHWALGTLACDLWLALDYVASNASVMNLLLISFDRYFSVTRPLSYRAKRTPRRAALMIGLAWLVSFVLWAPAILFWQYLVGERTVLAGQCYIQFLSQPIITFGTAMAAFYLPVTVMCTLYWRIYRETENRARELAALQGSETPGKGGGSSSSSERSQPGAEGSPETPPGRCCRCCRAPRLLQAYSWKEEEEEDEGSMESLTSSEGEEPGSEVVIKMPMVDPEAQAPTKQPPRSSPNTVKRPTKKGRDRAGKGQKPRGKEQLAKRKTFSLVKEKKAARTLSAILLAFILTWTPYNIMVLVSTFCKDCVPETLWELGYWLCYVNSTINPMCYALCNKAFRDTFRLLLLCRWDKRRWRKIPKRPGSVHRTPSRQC
Outline: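 CHRM1-CHO calcium-flux assay, antagonist mode. Cells were seeded 18 h, dye-loaded 1 h at 37 C and given compound for 5 min at RT, then acetylcholine was added at 50nM. FDSS fluorescence was read 3 min; 15 concentrations, three runs.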

[11] = cAMP Responsive Elements (CRE) small molecule agonists, cell-based qHTS assay (AID 1963590)
Outline: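 CRE-bla HEK 293T cells in DMEM with 10% dialyzed FBS, NEAA, pyruvate and 25 mM HEPES were plated 18 h at 37 C/5% CO2, then exposed to compounds in DMSO for 3 h before LiveBLAzer B/G FRET substrate addition.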

[12] = cAMP Responsive Elements (CRE) small molecule antagonists, cell-based qHTS assay (AID 1963591; active = well fitted inhibition curve with a large enough effect in the signal ratio in the repeat runs, not every such curve was filed as active; the % refers to the signal ratio)
Outline: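 CRE-bla HEK293T cells were plated 18 h at 37 °C/5% CO2, pinned with compound in DMSO, then stimulated with NKH477 at 0.25 uM final for 3 h. LiveBLAzer B/G FRET substrate was added and plates incubated 2 h at room temperature.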

[13] = target: Beta-2 adrenergic receptor (Homo sapiens) (UniProt P07550); assay: Adrenergic beta2 receptor (ADRB2) small molecule antagonists, cell-based qHTS assay (AID 1963592); note: series mostly up to about 92 µM; nearly all actives have a fitted effect of over 50% in size
Sequence of Beta-2 adrenergic receptor (Homo sapiens) (P07550 whole entry, looked up): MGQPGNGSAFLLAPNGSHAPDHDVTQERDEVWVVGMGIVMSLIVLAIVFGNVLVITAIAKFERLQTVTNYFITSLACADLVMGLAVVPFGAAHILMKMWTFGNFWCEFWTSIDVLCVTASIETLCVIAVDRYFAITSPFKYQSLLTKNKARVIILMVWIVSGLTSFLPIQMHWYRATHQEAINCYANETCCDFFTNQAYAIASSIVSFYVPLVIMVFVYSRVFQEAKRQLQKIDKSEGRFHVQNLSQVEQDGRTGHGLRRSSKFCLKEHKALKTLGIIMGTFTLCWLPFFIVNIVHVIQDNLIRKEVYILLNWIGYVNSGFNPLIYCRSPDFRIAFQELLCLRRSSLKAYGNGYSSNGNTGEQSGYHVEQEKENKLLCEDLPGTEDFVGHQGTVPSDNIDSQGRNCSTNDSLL
Outline: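 Cells (CHO, stable ADRB2 overexpression) incubated 18-20hr at 37C; compounds added from DMSO; agonist mix (1nM isoproterenol, 100uM IBMX, 25uM Ro-20-1724) added; 0.5hr RT; d2-cAMP and anti-cAMP-cryptate added; 1hr RT; 665/615 nm read.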

[14] = target: D(2) dopamine receptor (Homo sapiens) (UniProt P14416); assay: Dopamine D2 receptor (DRD2) small molecule agonists, cell-based qHTS assay (AID 1963594); note: nearly all actives have a fitted effect of over 35% in size
Sequence of D(2) dopamine receptor (Homo sapiens) (P14416 whole entry, looked up): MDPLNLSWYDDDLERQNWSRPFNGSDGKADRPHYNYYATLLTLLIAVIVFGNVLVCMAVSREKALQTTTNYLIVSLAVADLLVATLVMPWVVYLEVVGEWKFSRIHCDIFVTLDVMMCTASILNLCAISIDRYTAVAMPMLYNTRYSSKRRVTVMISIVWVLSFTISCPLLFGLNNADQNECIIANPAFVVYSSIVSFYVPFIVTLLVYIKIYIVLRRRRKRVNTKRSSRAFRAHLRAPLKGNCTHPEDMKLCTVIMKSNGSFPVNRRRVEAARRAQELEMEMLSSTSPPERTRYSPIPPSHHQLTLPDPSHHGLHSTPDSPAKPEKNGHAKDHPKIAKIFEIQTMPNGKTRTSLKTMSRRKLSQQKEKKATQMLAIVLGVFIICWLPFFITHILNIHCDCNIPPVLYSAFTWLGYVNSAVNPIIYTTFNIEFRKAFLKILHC
Outline: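 HEK293 cells stably expressing human DRD2, pre-treated with PDE inhibitor Ro20-1724 (0.1 mM final) and compound 10 min at room temperature, then stimulated with NKH477 (200nM […]) for 30 min. cAMP read by HTRF (665/620 nm).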

[15] = target: D(2) dopamine receptor (Homo sapiens) (UniProt P14416); assay: Dopamine D2 receptor (DRD2) small molecule antagonists, cell-based qHTS assay (AID 1963595; active = well fitted inhibition curve with a large enough effect in the signal ratio in the repeat runs, with a control signal flat; the % refers to the signal ratio)
Outline: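 HTRF cAMP read-out at 665 and 620 nm emission (340 nm excitation). Antagonist mode: compounds were tested against 12 nM quinpirole in DRD2-HEK293 cells, with 200 nM NKH477 raising cAMP and 0.1 mM Ro20-1724 blocking its breakdown.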

[16] = target: Muscarinic acetylcholine receptor M1 (Homo sapiens) (UniProt P11229); assay: Cholinergic receptor muscarinic 1 (CHRM1) small molecule agonists, cell-based qHTS assay (AID 1963589); note: nearly all actives have a fitted effect of over 35% in size
Outline: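 CHO cells stably expressing human CHRM1, seeded 18 h at 37 C/5% CO2, dye-loaded 1 h at 37 C, then given compound in agonist mode; intracellular calcium fluorescence read kinetically at 1 s intervals. Fifteen concentrations, three independent runs.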

[17] = target: Beta-2 adrenergic receptor (Homo sapiens) (UniProt P07550); assay: Adrenergic beta2 receptor (ADRB2) small molecule agonists, cell-based qHTS assay (AID 1963593);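 note: CHO cells stably overexpressing human ADRB2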
Outline: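 CHO cells stably over-expressing ADRB2 were plated overnight at 37C, then dosed with compounds plus a stimulation mix containing 100uM IBMX and 25uM Ro-20-1724 for 0.5hr at room temperature. cAMP was measured by HTRF competition, 1hr.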

[18] = p53 small molecule agonists, cell-based qHTS assay (AID 1963582; active = well fitted activation curve with a large enough effect in the signal ratio in the repeat runs, not every such curve was filed as active; the % refers to the signal ratio)
Outline: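 p53RE-bla beta-lactamase reporter cells rested 5 h at 37 C/5% CO2, then received compounds in DMSO by pin transfer and were incubated 16 h at 37 C. LiveBLAzer B/G FRET substrate was loaded for 2 h at room temperature before fluorescence reading.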
% is set by controls: 0 for no effect and ±100 for the full control effect.

C=CCOCC(O)CS(=O)(=O)O (configuration not stated)
inactive: Potency [1] | Potency [3] | Potency [4] | Potency [5] | Potency [6] | Potency [7] | Potency [8] | Potency [9] | Potency [10] | Potency [11] | Potency [12] | Potency [13] | Potency [14] | Potency [15]
active: Potency [2] 0.196 µM

Cc1nccn1-c1ccc(Sc2cccc(C3(C(N)=O)CCOCC3)c2)cc1
inactive: Potency [1] | Potency [2] | Potency [3] | Potency [4] | Potency [5] | Potency [6] | Potency [7] | Potency [8] | Potency [9] | Potency [16] | Potency [13] | Potency [17] | Potency [14]

CCCCC[Si](OCC)(OCC)OCC
inactive: Potency [1] | Potency [2] | Potency [3] | Potency [4] | Potency [5] | Potency [6] | Potency [7] | Potency [8] | Potency [9] | Potency [10] | Potency [16] | Potency [11] | Potency [12] | Potency [13] | Potency [17] | Potency [14] | Potency [15]

C=C1CC[C@H]2C[C@@H]1C2(C)C
inactive: Potency [1] | Potency [2] | Potency [3] | Potency [4] | Potency [5] | Potency [6] | Potency [7] | Potency [9] | Potency [10] | Potency [16] | Potency [11] | Potency [12] | Potency [13] | Potency [17] | Potency [14] | Potency [15]

NC(=O)c1c(Cl)cccc1Cl
inactive: Potency [1] | Potency [2] | Potency [3] | Potency [4] | Potency [5] | Potency [6] | Potency [7] | Potency [10] | Potency [16] | Potency [11] | Potency [12] | Potency [13] | Potency [17] | Potency [15]

C=C1C(C)(C)[C@@]2(Cl)C(Cl)[C@]1(Cl)C(Cl)(Cl)C2(Cl)Cl (some centres not stated)
active: Potency [1] 47.7 µM | Potency [2] 9.51 µM | Potency [7] 40 µM
inactive: Potency [3] | Potency [4] | Potency [5] | Potency [6] | Potency [8] | Potency [9] | Potency [10] | Potency [16] | Potency [13] | Potency [14] | Potency [15]

CCCCCC/C=C/C=O
inactive: Potency [1] | Potency [2] | Potency [3] | Potency [4] | Potency [5] | Potency [6] | Potency [7] | Potency [8] | Potency [9] | Potency [10] | Potency [16] | Potency [13] | Potency [17] | Potency [14] | Potency [15]

COc1cccc2sc(N)nc12
inactive: Potency [1] | Potency [2] | Potency [3] | Potency [4] | Potency [5] | Potency [6] | Potency [7] | Potency [8] | Potency [9] | Potency [10] | Potency [16] | Potency [11] | Potency [12] | Potency [14] | Potency [15]

S=C([S-])NCCNC(=S)[S-].S=C([S-])NCCNC(=S)[S-].[Mn+2].[Zn+2]
inactive: Potency [1] | Potency [2] | Potency [3] | Potency [4] | Potency [5] | Potency [6] | Potency [7] | Potency [8] | Potency [9] | Potency [10] | Potency [16] | Potency [11] | Potency [13] | Potency [14]

CN(C)[C@@H]1C(=O)C(C(N)=O)=C(O)[C@@]2(O)C(=O)C3=C(O)c4c(O)cccc4C[C@H]3C[C@@H]12
inactive: Potency [1] | Potency [2] | Potency [3] | Potency [4] | Potency [5] | Potency [6] | Potency [18] | Potency [8] | Potency [9] | Potency [10] | Potency [16] | Potency [13] | Potency [17] | Potency [14] | Potency [15]

c1ccc(-c2ccc(-c3ccccc3)cc2)cc1
inactive: activity change, negative = cytotoxicity [1] 1.35% [at 19 µM] | activity, positive = activation [2] 16.6% [at 19 µM] | activity change [3] 1.83% [at 11.8 µM, hits give high values] | activation [4] 1.85% [at 15.8 µM] | activation [5] 0.1% [at 11.8 µM] | activity change, negative = cytotoxicity [6] -3.67% [at 13.5 µM] | activity change, negative = cytotoxicity [7] -12.2% [at 13.5 µM] | activation [9] 13.6% [at 15.9 µM] | activity, negative = inhibition [10] 9.45% [at 12.6 µM] | activation [16] 0.405% [at 15.8 µM] | activation [11] -0.166% [at 19 µM] | activity change, negative = inhibition [12] -3.34% [at 18.9 µM] | activity change, negative = inhibition [13] 0.791% [at 19 µM] | activation [17] 7.35% [at 19 µM] | activation [14] 2.85% [at 19 µM] | activity change, negative = inhibition [15] 0.516% [at 18.9 µM]

Cc1ccc(C#N)cc1
inactive: Potency [1] | Potency [2] | Potency [3] | Potency [4] | Potency [5] | Potency [6] | Potency [7] | Potency [8] | Potency [9] | Potency [10] | Potency [16] | Potency [11] | Potency [12] | Potency [13] | Potency [14] | Potency [15]

CCCCN1C[C@H](O)[C@@H](O)[C@H](O)[C@H]1CO
inactive: Potency [1] | Potency [2] | Potency [3] | Potency [4] | Potency [5] | Potency [6] | Potency [7] | Potency [8] | Potency [9] | Potency [10] | Potency [16] | Potency [17] | Potency [14] | Potency [15]

COc1c2occc2c(OC)c2c(=O)cc(C)oc12
inactive: Potency [1] | Potency [2] | Potency [3] | Potency [4] | Potency [5] | Potency [6] | Potency [8] | Potency [9] | Potency [10] | Potency [16] | Potency [11] | Potency [13] | Potency [17] | Potency [14] | Potency [15]

Cc1cc(C)c(N)cc1C
inactive: Potency [1] | Potency [2] | Potency [3] | Potency [4] | Potency [5] | Potency [6] | Potency [7] | Potency [8] | Potency [9] | Potency [10] | Potency [16] | Potency [11] | Potency [12] | Potency [13] | Potency [14] | Potency [15]

COc1ccnc(CS(=O)c2nc3cc(OC(F)F)ccc3[nH]2)c1OC (configuration not stated)
inactive: Potency [1] | Potency [2] | Potency [3] | Potency [4] | Potency [5] | Potency [6] | Potency [7] | Potency [11] | Potency [13] | Potency [17] | Potency [14] | Potency [15]
